PubChem BioAssay
Where “and” joins values, the source holds several entries; their conditions need not be identical. Equal values may be shown once. Calls of active or inactive are those of the source. No rule for the calls is given here.

How the values were obtained:
[1] = kinase inhibitors against Plasmodium liver-stage infection, cell-based, known kinase inhibitor set, luminescence, hepatoma host viability (AID 624392); conditions: Plasmodium liver stage in hepatoma cells, luciferase luminescence, concentration not given here; liver cell % of control: measured here: host liver cell viability; parasite % of control: stronger effect = lower value;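 also: infected cells incubated roughly two days before readout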
[2] = modulators of glucocorticoid suppression of NF-kB, cell-based, luciferase, IL-1B stimulus, dexamethasone (AID 624486); conditions: NF-kB luciferase reporter, IL-1B + dexamethasone, luminescence; percent of negative control (+Dex): actives lie on both sides, concentration not given here; z-score: measured here: IL-1B alone, no Dex;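 as to percent of negative control (+Dex): 100% = mean signal of vehicle control wells on the plate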
[3] = target: Cellular tumor antigen p53 (Homo sapiens) (UniProt P04637); test: kinase inhibitors altering GFP-p53 stability in HPV16-positive cells, imaging, known kinase inhibitor set, EGFP/DsRed ratio (AID 1053116); conditions: stronger effect = higher value; EGFP object count: measured here: GFP-p53 positive objects count;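 also: cells exposed to compounds for 24 h at 37 °C before reading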
Sequence of Cellular tumor antigen p53 (Homo sapiens) (P04637 whole entry, looked up): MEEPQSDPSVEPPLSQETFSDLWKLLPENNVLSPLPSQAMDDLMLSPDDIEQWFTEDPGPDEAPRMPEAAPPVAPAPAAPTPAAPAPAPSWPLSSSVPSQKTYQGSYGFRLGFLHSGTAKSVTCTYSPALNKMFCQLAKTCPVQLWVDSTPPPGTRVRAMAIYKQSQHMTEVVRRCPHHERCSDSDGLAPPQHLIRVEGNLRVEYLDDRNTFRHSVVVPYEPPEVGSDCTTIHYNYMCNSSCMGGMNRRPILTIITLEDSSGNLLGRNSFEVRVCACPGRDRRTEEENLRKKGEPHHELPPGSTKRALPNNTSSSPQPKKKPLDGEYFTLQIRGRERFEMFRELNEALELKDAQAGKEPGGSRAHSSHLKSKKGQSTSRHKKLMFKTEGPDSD

[4] = IRF3 reporter activation in THP-1 macrophages, cell-based, PMA-stimulated THP-1, luminescence (AID 1053176); conditions: PMA-differentiated THP-1, IRF3 reporter luminescence; stronger effect = higher value

Row | Structure (SMILES) | liver cell % of control [1] | parasite % of control [1] | percent of negative control (+Dex) [2] | z-score [2] | EGFP object count [3] | EGFP/DsRed ratio [3] | fraction signal [4]
1 | COc1ccc(O)c(C(=O)c2ccc(C(=O)O[C@H]3CCCNC[C@@H]3NC(=O)c3ccncc3)cc2)c1F | 113% | 109% (inactive) | 62% (active) | -1.53 | 15.5 | 0.253 (inactive) | 0.001 (inactive)
2 | Cn1cc(C2=C(c3cn(CCCCN)c4ccccc34)C(=O)NC2=O)c2ccccc21 | 117% | 65.7% (inactive) | 98.5% (inactive) | 0.945 | 3.5 | 0.117 (inactive) | 0.01 (inactive)
3 | Cn1cc(C2=C(c3cccc(OCC(O)CO)c3)C(=O)NC2=O)c2cc(F)ccc21 (stereo not given) | 125% | 31.6% (inactive) | 97% (inactive) | 0.67 | 8 | 0.21 (inactive) | -0.0075 (inactive)
4 | COc1cc(F)c(F)c(F)c1C(=O)c1cnc(NC2CCN(S(C)(=O)=O)CC2)nc1N | 92.2% | 450% (inactive) | 122% (inactive) | 0.18 | 3 | 0.21 (inactive) | -0.0095 (inactive)
5 | CN1CCN(CCc2cccc(C(=O)c3cnn(-c4ccc(F)cc4)c3N)c2)CC1 | 112% | 51.1% (inactive) | 96.5% (inactive) | 1.1 | 5 | 0.187 (inactive) | 0.0015 (inactive)
6 | O=c1c(Oc2ccc(F)cc2F)cc2cnc(NC3CCOCC3)nc2n1C1CC1 | 113% | 52.9% (inactive) | 92.5% (inactive) | -0.435 | 4 | 0.269 (inactive) | -0.0095 (inactive)
7 | COc1ccc2c(c1)C(c1ccccc1Cl)=Nc1c(n[nH]c1C)N2 | 81.2% | 28.8% (inactive) | 92% (inactive) | -0.45 | 3 | 0.0722 (inactive) | 0.0035 (inactive)
8 | O=c1[nH]c2nc(NC3CCOCC3)ncc2cc1Oc1ccc(F)cc1F | 94.5% | 56.1% (inactive) | 104% (inactive) | 0.61 | 2 | 0.08 (inactive) | -0.003 (inactive)
9 | CCOc1ccccc1CCN=C1NC(=O)C(=Cc2ccc3ncccc3c2)S1 | 106% | 66% (inactive) | 90% (inactive) | -0.335 | 11.5 | 0.141 (inactive) | 0.031 (inactive)
10 | Cn1c(=O)c(Sc2ccccc2F)cc2cnc(NC3CCOCC3)nc21 | 103% | 68.5% (inactive) | 107% (inactive) | 0.685 | 2 | 0.0407 (inactive) | -0.0075 (inactive)
11 | CC(=O)NC(Cc1ccc(OP(=O)(O)O)cc1)C(=O)NC1CCC(=O)N2CCCC(C(=O)NCc3ccccc3)N2C1=O (stereo not given) | 105% | 55% (inactive) | 102% (inactive) | 0.685 | 1.5 | 0.0487 (inactive) | -0.0115 (inactive)
12 | Cn1c(=O)c(Oc2ccc(F)cc2F)cc2cnc(NC(CO)CO)nc21 | 113% | 64.2% (inactive) | 108% (inactive) | 0.05 | 2.5 | 0.0637 (inactive) | 0.0035 (inactive)
13 | O=C1NC(=NCc2ccccc2Cl)SC1=Cc1ccc2ncccc2c1 | 108% | 42.1% (inactive) | 95% (inactive) | -0.715 | 9 | 0.384 (inactive) | -0.0075 (inactive)
14 | CC(=C1SC(=NCc2cccs2)NC1=O)c1ccc2ncccc2c1 | 89.5% | 33.7% (inactive) | 92.5% (inactive) | -0.085 | 5 | 0.0357 (inactive) | -0.009 (inactive)
15 | N=C1N=C(N)C(=Cc2ccc3ncccc3c2)S1 | 121% | 61.8% (inactive) | 98.5% (inactive) | 1.46 | 3.5 | 0.171 (inactive) | 0.006 (inactive)
16 | CC(C)(O)CCc1cccc(C(=O)c2cnn(-c3ccc(F)cc3)c2N)c1 | 105% | 56.9% (inactive) | 110% (inactive) | 0.16 | 1.5 | 0.0442 (inactive) | 0.0185 (inactive)
17 | Cc1[nH]nc2c1N=C(c1ccccc1F)c1cc(C(N)=O)ccc1N2 | 91.5% | 76.9% (inactive) | 110% (inactive) | 0.59 | 54.5 | 0.555 (active) | -0.005 (inactive)
18 | Cn1cc(C2=C(Nc3ccccc3)C(=O)NC2=O)c2ccccc21 | 106% | 67.5% (inactive) | 106% (inactive) | 0.495 | 7 | 0.118 (inactive) | -0.007 (inactive)
19 | CCCCCNC(=O)C1CCCN2C(=O)CCC(NC(=O)C(Cc3ccc(OP(=O)(O)O)cc3)NC(C)=O)C(=O)N12 (stereo not given) | 106% | 50.1% (inactive) | 99% (inactive) | 0.695 | 3.5 | 0.227 (inactive) | -0.007 (inactive)
20 | CS(=O)(=O)CCCn1c(=O)c(Oc2ccc(F)cc2F)cc2cnc(NC3CCOCC3)nc21 | 98.7% | 51.4% (inactive) | 101% (inactive) | 0.05 | 1 | 0.0135 (inactive) | -0.009 (inactive)

Row | Structure (SMILES) | liver cell % of control [1] | parasite % of control [1] | percent of negative control (+Dex) [2] | z-score [2] | EGFP object count [3] | EGFP/DsRed ratio [3] | fraction signal [4]
21 | Cn1cc(C2=C(c3cn(C)c4ccc(OCc5ccccc5)cc34)C(=O)NC2=O)c2ccccc21 | 97.7% | 46.6% (inactive) | 101% (inactive) | -0.035 | 4.5 | 0.132 (inactive) | -0.016 (inactive)
22 | O=C1NC(=NCCc2cccc(F)c2)SC1=Cc1ccc2ncccc2c1 | 113% | 54% (inactive) | 85.5% (inactive) | -0.65 | 5.5 | 0.176 (inactive) | -0.018 (inactive)
23 | CC(=O)NC(Cc1ccc(OP(=O)(O)O)cc1)C(=O)NC1CCC(=O)N2CCCC(C(=O)Nc3cccc4ccccc34)N2C1=O (stereo not given) | 103% | 47% (inactive) | 104% (inactive) | 0.475 | 6.5 | 0.135 (inactive) | -0.007 (inactive)
24 | CNC(C#Cc1c(F)ccc2c1C(=Cc1[nH]ccc1OC)C(=O)N2)CO (stereo not given) | 129% | 62.7% (inactive) | 144% (active) | 1.07 | 51.5 | 0.055 (inactive) | 0.001 (inactive)
25 | CN(C)CC1CCn2c(c(C3=C(c4cn(C)c5ccccc45)C(=O)NC3=O)c3ccccc32)C1 (stereo not given) | 80.7% and 77.1% | 27.7% (inactive) and 36.4% (inactive) | 97% (inactive) and 96.5% (inactive) | -0.715 and -0.17 | 13.5 and 7.5 | 0.0249 (inactive) and 0.0159 (inactive) | -0.0005 (inactive) and -0.0055 (inactive)
26 | Cn1cc(C2=C(c3ccccc3[N+](=O)[O-])C(=O)NC2=O)c2ccccc21 | 80.1% | 121% (inactive) | 147% (active) | -1.21 | 19 | 0.315 (inactive) | 0.0035 (inactive)
27 | Cn1c(=O)c(Oc2ccc(F)cc2F)cc2cnc(NC3CCOC3)nc21 (stereo not given) | 96.2% | 51.2% (inactive) | 104% (inactive) | 0.575 | 4.5 | 0.257 (inactive) | -0.001 (inactive)
28 | Cn1cc(C2=C(c3cn(C)c4ncccc34)C(=O)NC2=O)c2ccccc21 | 95.3% | 38.8% (inactive) | 100% (inactive) | -0.87 | 20 | 0.579 (inactive) | -0.009 (inactive)
29 | O=C1NC(=O)C(c2c[nH]c3ccccc23)C1c1c[nH]c2ccccc12 (stereo not given) | 102% | 41.2% (inactive) | 100% (inactive) | 0.125 | 2.5 | 0.0298 (inactive) | -0.0005 (inactive)
30 | Nc1c(C(=O)c2ccc(CCCN3CCOCC3)cc2)cnn1-c1ccc(F)cc1 | 119% | 61% (inactive) | 106% (inactive) | 0.435 | 2 | 0.0463 (inactive) | 0.001 (inactive)
31 | COc1cccc(F)c1C(=O)c1cnc(NC2CCN(S(C)(=O)=O)CC2)nc1N | 93.1% | 512% (inactive) | 116% (inactive) | 2.08 | 3.5 | 0.124 (inactive) | -0.018 (inactive)
32 | Nc1c(C(=O)c2cccc(C(O)(CO)CO)c2)cnn1-c1ccc(F)cc1 | 95.6% | 51.5% (inactive) | 104% (inactive) | 0.905 | 3 | 0.0614 (inactive) | 0.0095 (inactive)
33 | Cn1cc(C2=C(c3cn(C)c4ccc(N)cc34)C(=O)NC2=O)c2ccccc21 | 95.1% | 36.7% (inactive) | 98% (inactive) | 0.385 | 11 | 0.25 (inactive) | -0.0115 (inactive)
34 | Nc1c(C(=O)c2ccccc2)cnn1-c1ccc(F)cc1 | 97.1% | 76.7% (inactive) | 152% (active) | 5.57 | 5 | 0.17 (inactive) | -0.0025 (inactive)
35 | COc1ccc(OC)c(C2=C(c3cn(C)c4ccccc34)C(=O)NC2=O)c1 | 105% | 22.1% (inactive) | 99% (inactive) | -0.03 | 15 | 0.328 (inactive) | -0.003 (inactive)
36 | CC(=O)NC(Cc1ccc(OP(=O)(O)O)cc1)C(=O)NC1CCC(=O)N2CCCC(C(=O)NCc3ccc(O)cc3)N2C1=O (stereo not given) | 107% | 44.4% (inactive) | 94.5% (inactive) | 0.215 | 6 | 0.202 (inactive) | -0.007 (inactive)
37 | Cn1c(=O)c(Oc2ccccc2F)cc2cnc(NC3CCOCC3)nc21 | 116% | 49.5% (inactive) | 107% (inactive) | 0.09 | 7 | 0.313 (inactive) | 0.001 (inactive)
38 | Cn1cc(C2=C(c3c4n(c5ccccc35)CCNC4)C(=O)NC2=O)c2ccccc21 | 79.3% | 40.6% (inactive) | 97.5% (inactive) | -0.32 | 25 | 0.0526 (inactive) | -0.007 (inactive)
39 | O=C1NC(=NCCc2cccc(Cl)c2)SC1=Cc1ccc2ncccc2c1 | 131% | 170% (inactive) | 89.5% (inactive) | -0.11 | 15 | 0.216 (inactive) | -0.0025 (inactive)
40 | CON=C(c1ccccc1)c1cnn(-c2ccccc2)c1N | 121% | 79.3% (inactive) | 98.5% (inactive) | 0.245 | 3.5 | 0.128 (inactive) | 0.0055 (inactive)
